Results reported in the supplement of paper PMC10849652.
Of roughly 7,900 targets only a part is listed; those with a hit were picked by preference. About 0.6% of all pairs of compound and target were hits. A number with no mark means an inactive call.

Columns and labels:
Experiment in all cases: log2 fold change, soluble protein after heating vs DMSO (PISA); higher = thermal stabilisation; K562 cells, 10 uM, 30 min; active = over 0.2 and 3.5 SD of the protein, either way, in both replicates (recomputed)
[1] = compound: CC[C@@H]1C(=O)N(C)c2cnc(Nc3ccc(C(=O)NC4CCN(C)CC4)cc3OC)nc2N1C1CCCC1
In short: (§1)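 K562 cells at 2×10^6 cells/mL were exposed to 10 μM compound for 30 min, then aliquots were heated for 3 min across 48°C-58°C, pooled, and extracted in PBS containing 0.5% NP-40 at 4°C. The supernatant after 21,000xg for 90 min was taken as soluble protein and measured by TMTpro 16plex LC-MS/MS with channel sums equalised. Thermal stability is reported relative to control samples, with values from duplicates. Fold changes are given on a log2 scale.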

volasertib = compound: CC[C@@H]1C(=O)N(C)c2cnc(Nc3ccc(C(=O)N[C@H]4CC[C@H](N5CCN(CC6CC6)CC5)CC4)cc3OC)nc2N1C(C)C [volasertib]
In short: as §1

[2] = compound: CC[C@H](C)N1C=C(C2=C(C=C(C=C21)C3=CN=C(C=C3)N4CCNCC4)C(=O)NCC5=C(C=C(NC5=O)C)C)C
In short: as §1

epoxomicin = compound: CC[C@H](C)[C@@H](C(=O)N[C@@H]([C@@H](C)O)C(=O)N[C@@H](CC(C)C)C(=O)[C@]1(CO1)C)NC(=O)[C@H]([C@@H](C)CC)N(C)C(=O)C [epoxomicin]
In short: as §1

[3] = compound: CCn1c(C(=O)N(C2CC2)C2CC2)cc2c3c(ncn3C)c(Nc3cc(C)n(C)n3)nc21
In short: as §1

[4] = compound: CCn1cc(-c2ccnc3[nH]c(-c4cccc(CN(C)C)c4)cc23)c(-c2ccc(NC(=O)N(C)C)cc2)n1
In short: as §1

[5] = compound: CN(C)CC(=O)Nc1ccc2[nH]c(=O)c3ccccc3c2c1
In short: as §1

rosiglitazone = compound: CN(CCOC1=CC=C(C=C1)C[C@H]2C(=O)NC(=O)S2)C3=CC=CC=N3 (racemic) [rosiglitazone]
In short: as §1

[6] = compound: CN1C2=C(C3=C1C(=O)N(N=C3)CC4=CC(=CC=C4)N)SC(=C2)S(=O)C
In short: as §1

[7] = compound: CN1CCC(CNc2ccc3ncc(-c4cccc(OC(F)(F)F)c4)n3n2)CC1
In short: as §1

saracatinib = compound: CN1CCN(CCOc2cc(OC3CCOCC3)c3c(Nc4c(Cl)ccc5c4OCO5)ncnc3c2)CC1 [saracatinib]
In short: as §1

sotrastaurin = compound: CN1CCN(c2nc(C3=C(c4c[nH]c5ccccc45)C(=O)NC3=O)c3ccccc3n2)CC1 [sotrastaurin]
In short: as §1

alvocidib = compound: CN1CC[C@H](c2c(O)cc(O)c3c(=O)cc(-c4ccccc4Cl)oc23)[C@H](O)C1 [alvocidib]
In short: as §1

Tubastatin A = compound: CN1CCc2c(c3ccccc3n2Cc2ccc(C(=O)NO)cc2)C1 [Tubastatin A]
In short: as §1

[8] = compound: CNC(=O)C1=CC=CC=C1NC2=NC(=NC=C2Cl)NC3=C(C=C(C=C3)N4CCOCC4)OC
In short: as §1

defactinib = compound: CNC(=O)c1ccc(Nc2ncc(C(F)(F)F)c(NCc3nccnc3N(C)S(C)(=O)=O)n2)cc1 [defactinib]
In short: as §1

rucaparib = compound: CNCc1ccc(-c2[nH]c3cc(F)cc4c3c2CCNC4=O)cc1 [rucaparib]
In short: as §1

[9] = compound: CNc1nc(-c2ccc3c(N)n[nH]c3c2)cc(N2C[C@@H](C(=O)NC3CCCCC3)CC[C@H]2C)n1
In short: as §1

encorafenib = compound: COC(=O)N[C@@H](C)CNc1nccc(-c2cn(C(C)C)nc2-c2cc(Cl)cc(NS(C)(=O)=O)c2F)n1 [encorafenib]
In short: as §1

[10] = compound: COC(=O)[C@H](CCSC)NC(=O)C1=C(C=C(C=C1)NC[C@H](CS)N)C2=CC=CC=C2
In short: as §1

Chain of UniProt Q04637 (Q04637 whole entry, looked up): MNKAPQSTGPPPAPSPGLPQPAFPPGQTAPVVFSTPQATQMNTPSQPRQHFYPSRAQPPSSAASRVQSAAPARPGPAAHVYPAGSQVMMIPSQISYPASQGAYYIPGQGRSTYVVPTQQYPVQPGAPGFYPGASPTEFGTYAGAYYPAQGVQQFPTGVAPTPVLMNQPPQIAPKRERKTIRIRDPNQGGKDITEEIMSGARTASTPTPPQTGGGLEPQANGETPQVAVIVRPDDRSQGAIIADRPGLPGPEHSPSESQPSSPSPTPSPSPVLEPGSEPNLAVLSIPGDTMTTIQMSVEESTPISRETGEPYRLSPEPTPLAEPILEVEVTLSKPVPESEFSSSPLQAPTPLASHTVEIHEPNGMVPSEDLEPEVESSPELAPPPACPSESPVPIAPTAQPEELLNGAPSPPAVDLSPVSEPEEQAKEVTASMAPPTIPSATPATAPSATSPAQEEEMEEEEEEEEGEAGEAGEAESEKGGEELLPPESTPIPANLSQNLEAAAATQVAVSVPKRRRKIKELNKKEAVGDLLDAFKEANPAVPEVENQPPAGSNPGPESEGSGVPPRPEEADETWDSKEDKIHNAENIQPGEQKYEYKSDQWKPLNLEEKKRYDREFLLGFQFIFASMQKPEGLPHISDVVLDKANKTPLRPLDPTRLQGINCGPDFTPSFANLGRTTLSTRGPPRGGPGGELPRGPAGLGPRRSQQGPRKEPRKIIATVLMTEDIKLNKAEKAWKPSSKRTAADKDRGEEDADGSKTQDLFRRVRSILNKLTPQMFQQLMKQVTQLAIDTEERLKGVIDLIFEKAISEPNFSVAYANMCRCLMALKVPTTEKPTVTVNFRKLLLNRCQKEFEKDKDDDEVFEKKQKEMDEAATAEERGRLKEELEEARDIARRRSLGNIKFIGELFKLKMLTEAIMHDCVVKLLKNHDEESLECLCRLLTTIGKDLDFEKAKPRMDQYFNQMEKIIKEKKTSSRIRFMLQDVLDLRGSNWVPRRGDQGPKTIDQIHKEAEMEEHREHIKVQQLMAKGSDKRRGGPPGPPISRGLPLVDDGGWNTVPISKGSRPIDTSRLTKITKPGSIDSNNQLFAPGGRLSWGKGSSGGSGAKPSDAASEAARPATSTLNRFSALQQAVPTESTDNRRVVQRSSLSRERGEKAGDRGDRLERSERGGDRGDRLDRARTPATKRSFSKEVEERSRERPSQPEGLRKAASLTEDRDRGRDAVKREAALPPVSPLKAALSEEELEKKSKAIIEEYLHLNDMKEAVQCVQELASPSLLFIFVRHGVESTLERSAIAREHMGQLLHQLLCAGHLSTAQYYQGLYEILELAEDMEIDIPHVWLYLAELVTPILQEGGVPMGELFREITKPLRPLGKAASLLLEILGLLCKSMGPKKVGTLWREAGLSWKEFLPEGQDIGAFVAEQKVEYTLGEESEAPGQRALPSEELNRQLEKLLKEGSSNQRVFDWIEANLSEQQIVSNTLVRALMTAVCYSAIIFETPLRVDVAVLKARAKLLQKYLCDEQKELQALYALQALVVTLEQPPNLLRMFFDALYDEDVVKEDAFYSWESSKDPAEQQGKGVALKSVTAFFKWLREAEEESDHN
Chain of UniProt P13498 (P13498 whole entry, looked up): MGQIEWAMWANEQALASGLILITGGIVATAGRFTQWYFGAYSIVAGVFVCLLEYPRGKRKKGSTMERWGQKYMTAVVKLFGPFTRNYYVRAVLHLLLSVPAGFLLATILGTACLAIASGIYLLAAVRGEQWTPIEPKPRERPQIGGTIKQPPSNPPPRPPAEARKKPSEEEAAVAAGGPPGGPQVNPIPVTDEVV
Chain of UniProt Q96GG9 (Q96GG9 whole entry, looked up): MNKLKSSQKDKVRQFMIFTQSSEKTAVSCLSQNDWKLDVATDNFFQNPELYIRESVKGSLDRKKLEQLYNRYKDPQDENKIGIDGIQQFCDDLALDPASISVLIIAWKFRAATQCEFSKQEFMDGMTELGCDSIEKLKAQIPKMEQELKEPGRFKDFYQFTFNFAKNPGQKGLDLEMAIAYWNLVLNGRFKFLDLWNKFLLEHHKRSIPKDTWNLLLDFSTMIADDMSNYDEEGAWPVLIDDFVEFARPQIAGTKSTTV
Chain of UniProt Q9NV06 (Q9NV06 whole entry, looked up): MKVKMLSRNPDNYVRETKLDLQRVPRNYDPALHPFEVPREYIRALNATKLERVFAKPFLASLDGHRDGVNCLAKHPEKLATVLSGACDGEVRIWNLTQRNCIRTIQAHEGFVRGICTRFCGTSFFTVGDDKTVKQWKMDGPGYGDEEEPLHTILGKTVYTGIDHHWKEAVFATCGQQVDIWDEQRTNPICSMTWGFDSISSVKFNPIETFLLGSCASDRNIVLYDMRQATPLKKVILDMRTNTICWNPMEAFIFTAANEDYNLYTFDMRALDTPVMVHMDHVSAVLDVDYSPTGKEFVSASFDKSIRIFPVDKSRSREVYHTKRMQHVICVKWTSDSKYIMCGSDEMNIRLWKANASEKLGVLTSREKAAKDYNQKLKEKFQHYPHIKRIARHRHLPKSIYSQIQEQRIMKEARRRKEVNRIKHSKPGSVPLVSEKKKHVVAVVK
Chain of UniProt Q9NRY5 (Q9NRY5 whole entry, looked up): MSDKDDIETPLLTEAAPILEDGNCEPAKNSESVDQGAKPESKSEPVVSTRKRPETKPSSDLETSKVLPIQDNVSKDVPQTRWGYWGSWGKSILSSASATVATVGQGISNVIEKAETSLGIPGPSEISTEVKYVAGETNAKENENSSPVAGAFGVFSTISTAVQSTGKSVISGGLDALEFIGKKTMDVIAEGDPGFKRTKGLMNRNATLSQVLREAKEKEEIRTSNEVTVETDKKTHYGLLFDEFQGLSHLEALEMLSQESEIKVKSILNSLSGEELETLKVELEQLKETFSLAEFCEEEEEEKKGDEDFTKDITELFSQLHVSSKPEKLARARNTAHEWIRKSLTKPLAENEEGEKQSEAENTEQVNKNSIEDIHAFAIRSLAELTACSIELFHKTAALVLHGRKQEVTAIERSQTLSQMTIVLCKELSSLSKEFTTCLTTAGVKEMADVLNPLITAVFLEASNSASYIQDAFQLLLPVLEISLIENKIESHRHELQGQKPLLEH
Chain of UniProt P09668 (P09668 whole entry, looked up): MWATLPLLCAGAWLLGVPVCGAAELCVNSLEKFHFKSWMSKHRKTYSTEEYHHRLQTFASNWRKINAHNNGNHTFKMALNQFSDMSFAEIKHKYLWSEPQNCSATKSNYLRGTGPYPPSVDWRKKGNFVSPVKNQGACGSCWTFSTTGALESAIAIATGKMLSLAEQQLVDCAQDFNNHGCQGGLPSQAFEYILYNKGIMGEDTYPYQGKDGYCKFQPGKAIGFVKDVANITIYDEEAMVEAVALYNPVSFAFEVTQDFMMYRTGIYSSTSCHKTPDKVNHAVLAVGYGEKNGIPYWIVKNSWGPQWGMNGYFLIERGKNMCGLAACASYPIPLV
Chain of UniProt Q9UBR2 (Q9UBR2 whole entry, looked up): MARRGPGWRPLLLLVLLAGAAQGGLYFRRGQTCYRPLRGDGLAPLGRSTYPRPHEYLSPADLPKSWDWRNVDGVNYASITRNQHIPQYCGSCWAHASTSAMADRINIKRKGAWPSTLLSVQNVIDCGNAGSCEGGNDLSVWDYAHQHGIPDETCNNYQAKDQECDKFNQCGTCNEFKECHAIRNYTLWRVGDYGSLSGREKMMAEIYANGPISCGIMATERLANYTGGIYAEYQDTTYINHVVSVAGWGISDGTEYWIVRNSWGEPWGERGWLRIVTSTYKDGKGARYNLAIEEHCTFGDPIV
Chain of UniProt Q6P3W2 (Q6P3W2 whole entry, looked up): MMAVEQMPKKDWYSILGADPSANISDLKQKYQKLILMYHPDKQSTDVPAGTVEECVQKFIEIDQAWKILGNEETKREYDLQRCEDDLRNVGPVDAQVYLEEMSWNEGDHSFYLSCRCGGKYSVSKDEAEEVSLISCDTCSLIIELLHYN
Chain of UniProt Q9UBQ6 (Q9UBQ6 whole entry, looked up): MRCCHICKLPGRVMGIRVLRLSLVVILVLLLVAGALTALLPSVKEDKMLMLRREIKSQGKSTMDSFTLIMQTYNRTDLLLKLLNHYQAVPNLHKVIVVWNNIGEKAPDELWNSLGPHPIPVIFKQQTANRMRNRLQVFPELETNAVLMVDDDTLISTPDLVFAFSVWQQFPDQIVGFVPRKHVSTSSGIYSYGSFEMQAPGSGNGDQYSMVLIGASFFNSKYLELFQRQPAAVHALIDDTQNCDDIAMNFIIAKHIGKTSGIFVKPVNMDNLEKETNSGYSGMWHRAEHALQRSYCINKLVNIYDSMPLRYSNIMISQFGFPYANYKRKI

Target	log2 fold change [1]	log2 fold change (volasertib)	log2 fold change [2]	log2 fold change (epoxomicin)	log2 fold change [3]	log2 fold change [4]	log2 fold change [5]	log2 fold change (rosiglitazone)	log2 fold change [6]	log2 fold change [7]	log2 fold change (saracatinib)	log2 fold change (sotrastaurin)	log2 fold change (alvocidib)	log2 fold change (Tubastatin A)	log2 fold change [8]	log2 fold change (defactinib)	log2 fold change (rucaparib)	log2 fold change [9]	log2 fold change (encorafenib)	log2 fold change [10]
FAM114A2 (UniProt Q9NRY5)	-0.094	-0.136	0.046	0.052	-0.001	-0.059	0.02	0.049	-0.013	-0.29 (active)	0.005	-0.048	-0.078	-0.019	-0.001	-0.04	-0.022	-0.054	0.008	0.025
EIF4G1 isoform 8 (UniProt Q04637)	-0.114	-0.487	0.174	0.016	-0.076	0.005	0.031	0.047	0.181	-0.425	-0.08	-0.36	0.021	0.034	-0.067	0.008	0.197	-0.017	0.092	-0.05
DCAF13 (UniProt Q9NV06)	0.134	0.26	0.03	-0.24	0.038	0.132	-0.166	-0.112	0.195	0.136	-0.027	0.001	0.214	0.094	0.074	0.165	0.19	0.045	0.07	0.029
DCUN1D1 (UniProt Q96GG9)	-0.1	-0.276 (active)	0.018	0.048	-0.006	-0.061	0.03	0.013	-0.056	-0.178	0.032	-0.001	-0.067	-0.009	0.007	-0.033	-0.026	-0.02	0.014	-0.011
CTSZ (UniProt Q9UBR2)	-0.954 (active)	-1.54 (active)	-0.058	0.02	0.022	0	-0.026	-0.028	-0.087	-0.843 (active)	0.025	0.079	-0.008	-0.056	0.005	0	-0.098	0.012	-0.012	0.027
CTSH (UniProt P09668)	-0.087	-0.06	0.008	-0.022	0.03	0.057	0.001	0.004	-0.008	-0.295 (active)	0.101	0.044	0.038	0.017	-0.002	0.018	-0.121	-0.03	0.018	0.02
CYBA (UniProt P13498)	-0.091	-0.125	-0.026	0.037	0.047	0.074	-0.02	0.058	-0.064	-0.04	0.067	0.033	-0.031	-0.02	0.01	0.014	-0.035	-0.013	0.031	0.008
EXTL2 (UniProt Q9UBQ6)	0.057	-0.052	0.041	-0.035	-0.04	-0.046	0.06	-0.024	-0.001	-0.157	0.157	0.036	-0.122	-0.136	-0.072	-0.145	0.001	0.052	-0.08	0.13
DNAJC24 (UniProt Q6P3W2)	-0.318	-0.244	0.029	0.034	0.049	–	-0.027	-0.01	-0.284	–	0.185	-0.081	-0.038	-0.094	-0.033	0.116	0.059	-0.351 (active)	0.038	0.099
